Source: PubChem BioAssay (NCATS)
Values joined by “and” are separate entries in the source; they are usually repeats but may differ in a detail not shown here. Identical values can stand only once. Results filed as inconclusive are left out. A structure can be active in one record and inactive in another. Active and inactive are the calls of the source. Calls come from the whole dose curve; as a rule, active = well fitted curve in the direction sought with a large enough effect; inconclusive = small, poorly fitted or top-dose-only effect, or another doubt; inactive = no such curve, though single readings can be large; an effect the other way counts as inactive or inconclusive. Where a SMILES comes first, the peptide text is derived from it. [ ]: non-standard residue; d: D form. The star is where a group is joined. Sta = CC(C)C[C@H](N)[C@@H](O)CC(=O)O; Isovaleryl = CC(C)CC(=O)*

What was measured:
[1] = molecular target: Cytochrome P450 3A7 (Homo sapiens) (UniProt P24462); test: Cytochrome P450 family 3 subfamily A member 7 (CYP3A7) small molecule antagonists: luciferase biochemical qHTS assay (AID 1963596); note: % is set by controls: 0 for no effect and ±100 for the full control effect; nearly all actives have a fitted effect of over 40% in size
Outline: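 Enzyme-substrate mix + cpd (DMSO), 10 min RT; + NADPH regen system, 1 h RT; + luciferin detection reagent, 20 min RT; luminescence read. Proluciferin substrate, P450-Glo format, 1536-well qHTS.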

[2] = Viability qHTS for spleen associated tyrosine kinase inhibitor (SYKi) naive MV4-11 cells (AID 1963823); note: nearly all actives have a fitted effect of over 40% in size; note: potency is the fitted concentration of half-maximal effect
Outline: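 SYK inhibitor-naive MV4-11 cells, 500 per well, exposed to compounds for 72 hr at 37 C, 5% CO2. Viability read as CellTiter-Glo luminescence after 10 min at room temperature.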

[3] = Viability qHTS for spleen associated tyrosine kinase inhibitor (SYKi) drug resistant MV4-11 cells (AID 1963824); note: nearly all actives have a fitted effect of over 35% in size; note: potency is the fitted concentration of half-maximal effect
Outline: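 SYK-inhibitor-resistant MV4-11 AML cells were seeded at 500 per well onto compound and cultured 72 hours (37 °C, 5% CO2). CellTiter-Glo was then added, and after 10 min at room temperature, luminescence gave viability.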

[4] = Quantitative highthroughput screen to assess conditional lethalithy of NOMO1 cells grown in RPMI1640 with untreated serum (RPMI+s) (AID 1963876);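 note: 100% = DMSO wells and 0% = empty wells without cells; nearly all actives have a fitted effect of over 35% in size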
Outline: (§1)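 Each medium arm—HPLM with 10% dialyzed FBS, or RPMI1640 with 5 mM glucose and 10% untreated or dialyzed FBS—was screened against an 11-point, 3-fold compound titration for 48 h at 37 °C, with CellTiter-Glo luminescence as endpoint.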

[5] = Quantitative highthroughput screen to assess conditional lethalithy of NOMO1 cells grown in RPMI1640 with dialyzed fetal bovine serum (RPMI+ds) (AID 1963877);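 note: series mostly up to about 46 µM; 100% = DMSO control wells and 0% = empty wells; nearly all actives have a fitted effect of over 30% in size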
Outline: as §1

[6] = Quantitative highthroughput screen to assess conditional lethalithy of NOMO1 cells grown in Human Plasma-Like Medium with dialyzed fetal bovine serum (HPLM+ds) (AID 1963878);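 note: 100% = DMSO wells and 0% = empty wells on each plate; nearly all actives have a fitted effect of over 35% in size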
Outline: as §1

[7] = Quantitative highthroughput screen to assess conditional lethalithy of P12 Ichikawa cells grown in Human Plasma-Like Medium with dialyzed fetal bovine serum (HPLM+ds) (AID 1963879); conditions: Potency: viability; note: series mostly up to about 46 µM; nearly all actives have a fitted effect of over 35% in size
Outline: as §1

[8] = Quantitative highthroughput screen to assess conditional lethalithy of P12 Ichikawa cells grown in RPMI1640 with dialyzed fetal bovine serum (RPMI+ds) (AID 1963880); conditions: Potency: P12-Ichikawa viability; note: nearly all actives have a fitted effect of over 35% in size; note: potency is the fitted concentration of half-maximal effect;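 for Viability: 100% = DMSO wells and 0% = empty wells on each plate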
Outline: as §1

[9] = Quantitative highthroughput screen to assess conditional lethalithy of P12 Ichikawa cells grown in RPMI1640 with untreated serum (RPMI+s) (AID 1963881); conditions: Potency: viability; note: nearly all actives have a fitted effect of over 35% in size; note: potency is the fitted concentration of half-maximal effect;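 for Viability: series mostly up to about 46 µM; 100% = DMSO wells and 0% = empty wells without cells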
Outline: as §1

[10] = Quantitative highthroughput screen to assess conditional lethalithy of SEM cells grown in Human Plasma-Like Medium with dialyzed fetal bovine serum (HPLM+ds) (AID 1963882)
Outline: as §1

[11] = Quantitative highthroughput screen to assess conditional lethalithy of SEM cells grown in RPMI1640 with unreated serum (RPMI+s) (AID 1963883); note: nearly all actives have a fitted effect of over 35% in size; note: potency is the fitted concentration of half-maximal effect;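 for Viability: 100% = DMSO wells and 0% = empty wells without cells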
Outline: as §1

[12] = Quantitative highthroughput screen to assess conditional lethalithy of SEM cells grown in RPMI1640 with dialyzed fetal bovine serum (RPMI+ds) (AID 1963884)
Outline: as §1

[13] = Cellular viability qHTS for adrenocortical cancer (ACC) cell line SW-13 (AID 1963989); conditions: SW-13 ACC cells viability, CellTiter-Glo, 48 h; activity (max response): stronger effect = lower value; note: nearly all actives have a fitted effect of over 65% in size; note: potency is the fitted concentration of half-maximal effect;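 for activity (max response): cells grown in serum-free medium with ITS supplement; % is set by controls: 0 for no effect and ±100 for the full control effect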
Outline: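 SW-13 cells in ITS-supplemented serum-free DMEM were plated overnight, then exposed for 48 h at 37C to compound titrations (up to 46 uM final). Viability was read by CellTiter-Glo luminescence; four-parameter logistic fits gave IC50 and efficacy.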

[14] = Cellular viability qHTS for adrenocortical cancer (ACC) cell line NCI-H295R (AID 1963990);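 note: 0% = DMSO only wells and -100% = full killing with cytotoxic reference compound; nearly all actives have a fitted effect of over 60% in size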
Outline: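 Luminescent ATP read-out (CellTiter-Glo, 20 min RT) after 48 h drug exposure of NCI-H295R cells; a titration up to 46 uM final. Data normalized to doxorubicin (100% inhibition) and DMSO (0%); 4-parameter fit gives IC50, max response.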

Cytochrome P450 3A7 (Homo sapiens), sequence (P24462 whole entry, looked up): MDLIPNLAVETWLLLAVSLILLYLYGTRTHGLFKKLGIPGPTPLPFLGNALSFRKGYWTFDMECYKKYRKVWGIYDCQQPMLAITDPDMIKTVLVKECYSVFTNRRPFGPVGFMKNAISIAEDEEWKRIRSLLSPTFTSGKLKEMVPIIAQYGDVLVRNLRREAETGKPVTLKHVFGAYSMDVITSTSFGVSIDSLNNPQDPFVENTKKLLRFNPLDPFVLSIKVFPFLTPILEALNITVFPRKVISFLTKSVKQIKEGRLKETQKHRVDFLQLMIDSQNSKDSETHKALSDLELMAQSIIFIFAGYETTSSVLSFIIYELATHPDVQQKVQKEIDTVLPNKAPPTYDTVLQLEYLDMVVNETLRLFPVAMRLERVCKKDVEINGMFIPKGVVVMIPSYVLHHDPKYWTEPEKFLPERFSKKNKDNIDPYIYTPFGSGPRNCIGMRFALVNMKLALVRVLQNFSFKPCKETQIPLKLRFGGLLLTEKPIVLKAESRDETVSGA

NS(=O)(=O)c1cc2c(cc1Cl)NCNS2(=O)=O
inactive: Potency [1] | Potency [2] | Potency [3] | Potency [4] | Potency [5] | Potency [6] | Potency [7] | Potency [8] | Potency [9] | Potency [10] | Potency [11] | Potency [12] | activity (max response) [13] 11.9% and 0.967% | Potency [14]

O=C(OC1C[C@H]2CC[C@@H](C1)[N+]21CCCC1)C(O)(c1ccccc1)c1ccccc1 (stereo not given in full)
inactive: Potency [1] | Potency [2] | Potency [3] | Potency [4] | Potency [5] | Potency [6] | Potency [7] | Potency [8] | Potency [9] | Potency [10] | Potency [11] | Potency [12] | activity (max response) [13] -1.15% | Potency [14]

Cn1c(N2CCCCS2(=O)=O)nc(C(=O)NCc2ccc(F)cc2)c(O)c1=O
inactive: Potency [1] | Potency [2] | Potency [3] | Potency [4] | Potency [5] | Potency [6] | Potency [7] | Potency [8] | Potency [9] | Potency [10] | Potency [12]

CC(C)CC(=O)N[C@H](C(=O)N[C@H](C(=O)N[C@@H](CC(C)C)[C@@H](O)CC(=O)N[C@@H](C)C(=O)N[C@@H](CC(C)C)[C@@H](O)CC(=O)O)C(C)C)C(C)C (Isovaleryl-VV[Sta]A[Sta]-OH)
inactive: Potency [1] | Potency [2] | Potency [3] | Potency [4] | Potency [5] | Potency [6] | Potency [7] | Potency [8] | Potency [9] | Potency [14]
active: Potency [11] 26.4 µM

Cc1cn(C[C@H](N)C(=O)O)c(=O)n(Cc2ccsc2C(=O)O)c1=O
inactive: Potency [1] | Potency [2] | Potency [3]

NC(=O)OCC(COC(N)=O)c1ccccc1
inactive: Potency [1] | Potency [2] | Potency [3] | Potency [4] | Potency [5] | Potency [6] | Potency [7] | Potency [8] | Potency [10] | Potency [11] | Potency [12] | activity (max response) [13] 2.38% and -8.33% | Potency [14]

O=C(NC(Cc1cc(=O)[nH]c2ccccc12)C(=O)O)c1ccc(Cl)cc1 (stereo not given)
inactive: Potency [1] | Potency [2] | Potency [3] | Potency [4] | Potency [5] | Potency [6] | Potency [7] | Potency [8] | Potency [9] | Potency [10] | Potency [11] | Potency [12] | activity (max response) [13] 7.09% and -3.01% | Potency [14]

COC(=O)C1=C(C)NC(C)=C(C(=O)OCCN2CCN(C(c3ccccc3)c3ccccc3)CC2)C1c1cccc([N+](=O)[O-])c1 (stereo not given)
active: Potency [2] 11.9 µM | Potency [3] 6.68 µM | Potency [13] 4.47 µM
inactive: Potency [1] | Potency [4] | Potency [5] | Potency [6] | Potency [7] | Potency [9] | Potency [10] | Potency [11] | Potency [12]

C[C@@H]1CN(c2c(F)c(F)c3c(=O)c(C(=O)O)cn(C4CC4)c3c2F)C[C@H](C)N1
inactive: Potency [1] | Potency [2] | viability, % of control [3] 79.8% [at 9.25 µM] | activity (max response) [13] 12.9% | Potency [14]
active: Potency [3] 4.61 µM

NC(=O)c1cccnc1
inactive: Potency [1] | Potency [2] | Potency [3] | Potency [4] | Potency [5] | Potency [6] | Potency [7] | Potency [8] | Potency [9] | activity (max response) [13] -8.19% and 2.22% | Potency [14]

O=C(c1ccc(C(=O)N2CCC(N3CCCC3)CC2)c(Nc2ccccc2)c1)N1CCC(N2CCCC2)CC1
inactive: Potency [1] | Potency [2] | Potency [3] | Potency [4] | Potency [5] | Potency [6] | Potency [7] | Potency [8] | Potency [9] | Potency [10] | Potency [11] | Potency [12] | activity (max response) [13] 11.8% | Potency [14]

C[C@H]1c2cccc(O)c2C(O)=C2C(=O)[C@]3(O)C(O)=C(C(N)=O)C(=O)[C@@H](N(C)C)[C@@H]3[C@@H](O)[C@@H]21
inactive: Potency [1] | Potency [4] | Potency [5] | Potency [6] | Potency [7] | Potency [10] | Potency [11] | activity (max response) [13] -2.36% and -5.39% | Potency [14]
active: Potency [3] 14.8 µM | Potency [8] 16.6 µM | Potency [9] 18.7 µM
inactive and 16.6 µM (active): Potency [2]

CC(C)Cn1cnc2c(N)nc3ccccc3c21
inactive: Potency [1] | Potency [2] | Potency [3] | Potency [4] | Potency [5] | Potency [6] | Potency [7] | Potency [8] | Potency [9] | Potency [10] | Potency [11] | Potency [12] | activity (max response) [13] 0.433% and -11.1% | Potency [14]

COc1ccc(-c2ccc3cc(C(=O)O)ccc3c2)cc1C12CC3CC(CC(C3)C1)C2
inactive: Potency [1] | Potency [4] | Potency [5] | Potency [6] | Potency [7] | Potency [8] | Potency [9] | Potency [11] | Potency [12] | activity (max response) [13] -2.5% and -9.37% | Potency [14]
active: Potency [2] 0.211 µM | Potency [3] 1.32 µM

COc1nc(C)nc(Cl)c1NC1=NCCN1
inactive: Potency [1] | Potency [2] | Potency [3] | Potency [4] | Potency [5] | Potency [6] | Potency [7] | Potency [8] | Potency [9] | Potency [10] | Potency [11] | Potency [14]
